13 compounds from PubChem BioAssay (NCI) can be followed below.

Some test systems named below: HCT-15 colon; HT29 colon; SNB-75 CNS; SNB-19 CNS; U251 CNS; PC-3 prostate; SK-MEL-5 melanoma; UACC-62 melanoma; LOX IMVI melanoma; SK-MEL-28 melanoma.
Common to all, as to experiment: NCI-60 one-dose screen, 48 h (100 = growth as untreated, 0 = no growth, -100 = all killed)
Common to all, as to details: 10 µM unless noted

Structures are written as SMILES. About 83,000 compounds went through this panel and 20% of them were active in at least one assay; those are over-represented in the sample as a whole.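 Note: values are percent growth. 100 is the growth of untreated cells, values between 100 and 0 indicate rising inhibition; between -100 and 0 indicates cell death.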 A number with no mark means an inactive call. The source made the active and inactive calls. The calls were made as follows: active = growth percent below 10; inactive = the rest.

With `CC1[C@H](C)OC(=O)CC(O)CC(O)CC(O)CCC(O)C(O)C[C@]2(O)CC(O)C(C(=O)O)C(CC(OC3O[C@H](C)[C@@H](O)[C@H](N)[C@@H]3O)/C=C/C=C/C=C/C=C/CC/C=C/C=C/[C@H](C)[C@H]1O)O2` (stereo not given in full), the growth is 109% in the test with HCT-15 colon; 107% in the test with HT29 colon; 103% in the test with SNB-75 CNS; 109% with SNB-19 CNS; 92.4% with U251 CNS; 98.7% in the test on PC-3 prostate. For the same compound, the growth was 97.2% with SK-MEL-5 melanoma, 109% with UACC-62 melanoma, 89.7% in the test with LOX IMVI melanoma and 110% in the test with SK-MEL-28 melanoma.

Take `C#Cc1ccc2c(c1)C(c1ccccc1F)=NCC(=O)N2C`: the growth was 28% with HCT-15 colon; 15.7% in the test on HT29 colon; 51.7% in the test on SNB-75 CNS; 49% in the test with SNB-19 CNS; 39.7% with U251 CNS; 55.8% in the test on PC-3 prostate. Further, the growth was 29.9% with SK-MEL-5 melanoma, 31.3% in the test with UACC-62 melanoma, 47.5% in the test on LOX IMVI melanoma and 63.8% in the test with SK-MEL-28 melanoma.

`COC(=O)[C@@]1(O)C[C@H]2O[C@]1(C)n1c3ccccc3c3c4c(c5c6ccccc6n2c5c31)C(=O)NC4`: the growth in the test with HCT-15 colon was -29.3% (active); with HT29 colon, -24.6% (active); with SNB-75 CNS, -97.1% (active); in the test on SNB-19 CNS, -27.9% (active); in the test on U251 CNS, -67.1% (active); in the test on PC-3 prostate, -50.3% (active). The growth in the test with SK-MEL-5 melanoma is -89.4% (active); with UACC-62 melanoma, -47.4% (active); in the test with LOX IMVI melanoma, -69.2% (active); in the test with SK-MEL-28 melanoma, -58.9% (active).

As to `CC1=C(CCCNS(C)(=O)=O)C2=C(C)C3(CC3)[C@@](C)(O)C(=O)C2=C1`, the growth was 4.29% (active) with HCT-15 colon; -2.04% (active) with HT29 colon; -60.6% (active) with SNB-75 CNS; 8.19% (active) with SNB-19 CNS; 1.79% (active) in the test on U251 CNS; 6.58% (active) in the test with PC-3 prostate. The growth in the test on SK-MEL-5 melanoma was -89.8% (active); in the test on UACC-62 melanoma, -52.7% (active); in the test on LOX IMVI melanoma, 2.21% (active); in the test with SK-MEL-28 melanoma it was -28.4% (active).

For `CCOC(=O)[C@@H](C)C[C@H](Cc1ccccc1)NC(=O)c1nc([C@@H](C[C@H](C(C)C)N(C)C(=O)[C@@H](NC(=O)[C@H]2CCCCN2C)C(C)C)OC(C)=O)sc1CCOCc1ccccc1`, the growth in the test with HCT-15 colon was -30.5% (active); with HT29 colon it was -50.7% (active); in the test on SNB-75 CNS, -11.2% (active); with SNB-19 CNS, 4.69% (active); with U251 CNS it was -32.4% (active); in the test on PC-3 prostate, 5.66% (active). Further, the growth is -39.7% (active) in the test with SK-MEL-5 melanoma, 4.15% (active) in the test with UACC-62 melanoma, -54.4% (active) in the test on LOX IMVI melanoma and -23.7% (active) with SK-MEL-28 melanoma.

Turning to `C[C@]12C[C@@H](CO)[C@H](O)C[C@@H]1CC[C@@H]1[C@@H]2CC[C@]2(C)[C@@H](O)CC[C@@H]12`, the growth in the test on HCT-15 colon is 105%; in the test on HT29 colon it was 84%; in the test on SNB-75 CNS it was 107%; in the test on SNB-19 CNS, 108%; in the test with U251 CNS, 96.1%; in the test on PC-3 prostate, 95.1%. Also, the growth in the test with SK-MEL-5 melanoma was 103%; with UACC-62 melanoma, 106%; in the test with LOX IMVI melanoma, 93.8%; in the test on SK-MEL-28 melanoma, 105%.

In the case of `CC[C@H](C)[C@H](NC(=O)[C@H]1CCCCN1C)C(=O)N(C)[C@H](CC(=O)c1nc(C(=O)N[C@@H](Cc2ccccc2)C[C@H](C)C(=O)O)cs1)C(C)C`, the growth in the test on HCT-15 colon is 99.2%; in the test on HT29 colon, 78%; in the test on SNB-75 CNS, 49.3%; in the test with SNB-19 CNS it was 55.5%; in the test with U251 CNS, 45.9%; in the test with PC-3 prostate, 78.3%. The growth in the test on SK-MEL-5 melanoma was 56.1%; in the test on UACC-62 melanoma, 32.2%; in the test with LOX IMVI melanoma, 47.2%; with SK-MEL-28 melanoma it was 81.3%.

With `CC12CCC3C(CCC4=CC(=O)CCC43CF)C1CCC2=O` (stereo not given), the growth in the test on HCT-15 colon was 106%; in the test with HT29 colon, 116%; in the test on SNB-75 CNS, 90.1%; with SNB-19 CNS, 109%; in the test on U251 CNS, 111%; in the test on PC-3 prostate, 97.4%. The growth was 109% in the test with SK-MEL-5 melanoma, 115% in the test on UACC-62 melanoma, 96.6% in the test with LOX IMVI melanoma and 117% in the test with SK-MEL-28 melanoma.

For the compound `Fc1c[c-]c(-c2ccccn2)c(F)c1.[CH3-].[Pt+2].c1ccc([PH+](c2ccccc2)c2ccccn2)cc1`, the growth with HCT-15 colon is -36.7% (active); in the test on HT29 colon it was -13% (active); with SNB-75 CNS, -5.13% (active); in the test with SNB-19 CNS, 26%; in the test on U251 CNS it was 6.42% (active); in the test on PC-3 prostate, 15.4%. In addition, the growth in the test with SK-MEL-5 melanoma is -75.3% (active); in the test with UACC-62 melanoma, -30.5% (active); in the test on LOX IMVI melanoma, -95.3% (active); in the test on SK-MEL-28 melanoma, -21.9% (active).

For `CCCC[C@H](NC(=O)[C@H]1CCCN1C)C(=O)N(C)[C@H](C[C@@H](OC(C)=O)c1nc(C(=O)N[C@@H](Cc2ccccc2)C[C@H](C)C(=O)OCC)cs1)C(C)C`, the growth is 19.1% in the test with HCT-15 colon; 1.99% (active) in the test with HT29 colon; 51.5% with SNB-75 CNS; 38.4% in the test with SNB-19 CNS; 8.61% (active) in the test with U251 CNS; 13% in the test with PC-3 prostate. The growth was -25.1% (active) with SK-MEL-5 melanoma, 43.4% with UACC-62 melanoma, 20.8% in the test with LOX IMVI melanoma and 71.3% in the test on SK-MEL-28 melanoma.

In the case of `O=C1CNC(c2ccccc2)c2cc(Cl)ccc2N1` (stereo not given), the growth was 105% in the test with HCT-15 colon; 80.4% in the test on HT29 colon; 85.6% with SNB-75 CNS; 96.6% with SNB-19 CNS; 105% in the test with U251 CNS; 99.3% in the test with PC-3 prostate. For the same compound, the growth in the test on SK-MEL-5 melanoma is 101%; in the test on UACC-62 melanoma, 93.4%; in the test with LOX IMVI melanoma, 96.3%; in the test on SK-MEL-28 melanoma, 116%.

With `C1CCC([PH+](C2CCCCC2)C2CCCCC2[PH+](C2CCCCC2)C2CCCCC2)CC1.O=C(C1[CH-]CCCC1)C1CCCC[N-]1.[Au]` (stereo not given), the growth is 2.02% (active) in the test on HCT-15 colon; -43.7% (active) in the test with HT29 colon; -6.22% (active) in the test with SNB-75 CNS; -95.2% (active) in the test on SNB-19 CNS; -84.1% (active) with U251 CNS; -6.85% (active) in the test on PC-3 prostate. Further, the growth in the test with SK-MEL-5 melanoma was -98.8% (active); in the test with UACC-62 melanoma it was -85.8% (active); in the test on LOX IMVI melanoma it was -95.9% (active); in the test on SK-MEL-28 melanoma it was -69.5% (active).

Take `CC12CCC3C(CCC4Cc5[nH]c6ccccc6c5CC43C)C1CCC2O` (stereo not given): the growth was 33.2% with HCT-15 colon; 10.7% in the test on HT29 colon; 31.7% in the test on SNB-75 CNS; 28% in the test on SNB-19 CNS; 20.1% in the test with U251 CNS; 34.5% with PC-3 prostate. The growth in the test with SK-MEL-5 melanoma is 2.53% (active); in the test with UACC-62 melanoma, 31.8%; in the test on LOX IMVI melanoma it was 13.4%; in the test on SK-MEL-28 melanoma, 54.8%.
